PubChem BioAssay (EPA / NIEHS)
Where “and” joins values, the source holds several entries; their conditions need not be identical. Equal entries are not always repeated. Where a structure was tested more than once in an assay, its records may differ in their call. Calls of active or inactive are those of the source. How the source made its calls: active means hit-call score of the fitted dose curve at least 0.9, where 1 is the maximum; inactive means score below 0.9.

What was measured:
[1] = ATG_AP_1_CIS: Attagene CIS-FACTORIAL HepG2 Assay for human Activator Protein 1 (AP-1) (AID 2282931); settings: HepG2 Attagene cis-factorial AP-1 reporter mRNA; actives raise or lower the signal
Outline: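 Transient MRTU transfection of HepG2 → 24 h chemical treatment → RNA isolation, RT-PCR, 6-FAM labelling, HpaI digest → capillary electrophoresis. Fit: bidirectional, DMSO negative control.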

[2] = ATG_AP_2_CIS: Attagene CIS-FACTORIAL HepG2 Assay for human Activator Protein 2 (AP-2) (AID 2282932); settings: HepG2 AP-2 cis-reporter, Attagene transcription factor profiling; actives raise or lower the signal
Outline: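 Transiently transfected HepG2 cells are exposed to chemical for 24 h. Reporter transcripts are then measured as fluorescence following RT-PCR and capillary separation, and gain- or loss-of-signal is fitted relative to DMSO.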

[3] = ATG_BRE_CIS: Attagene CIS-FACTORIAL HepG2 Assay for human Bone Morphogenetic Protein (BMP) Response Element (BRE) (AID 2282933); settings: HepG2 BMP response element reporter, Attagene transcription factor profiling; actives raise or lower the signal
Outline: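 After a 24 h chemical treatment, transiently transfected HepG2 cells were lysed for RNA; reporter transcripts were quantified by fluorescent RT-PCR and capillary electrophoresis, normalised to DMSO.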

[4] = molecular target: Retinoic acid receptor alpha (Homo sapiens) (UniProt P10276); assay: ATG_DR5_RAR_CIS: Attagene CIS-FACTORIAL HepG2 Assay for human Retinoic Acid Receptor Alpha (RARE), DR5 submotif (AID 2282934); settings: HepG2 Attagene cis-factorial RARE DR5 reporter, mRNA; actives raise or lower the signal;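 on AC50: reporter responds to endogenous RAR alpha beta and gamma in HepG2 not RARA alone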
Outline: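 Reporter transcripts from a DR5-regulated unit, measured via RT-PCR plus capillary electrophoresis, reflect endogenous RAR activity in transiently transfected human HepG2 liver cells. Exposure lasted 24 h; gain or loss of signal scored against DMSO.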

[5] = molecular target: Transcription factor E2F1 (Homo sapiens) (UniProt Q01094); assay: ATG_E2F_CIS: Attagene CIS-FACTORIAL HepG2 Assay for human E2F Transcription Factor 1 (AID 2282935); settings: HepG2 Attagene cis-reporter, E2F reporter RNA transcripts; actives raise or lower the signal
Outline: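 Fluorescent RT-PCR products, digested with HpaI for 2 h at 37 C, are separated by capillary electrophoresis. Source RNA comes from transfected HepG2 cultures treated for 24 h.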

[6] = ATG_E_Box_CIS: Attagene CIS-FACTORIAL HepG2 Assay for human Enhancer Box (E-box) (AID 2282936); settings: HepG2 E-box cis-reporter transcription, actives raise or lower the signal
Outline: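 Fluorescent reporter fragments separated by capillary electrophoresis gave the signal; mRNA came from HepG2 cells transfected with cis-element reporters and treated 24 h. Curves fitted bidirectionally relative to DMSO controls.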

[7] = ATG_M_61_CIS: Attagene CIS-FACTORIAL HepG2 Assay for M61 Transcription Factor (Internal Marker) (AID 2282937); settings: HepG2 Attagene CIS-FACTORIAL M61 internal marker reporter; actives raise or lower the signal
Outline: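 Human liver HepG2, transient MRTU transfection (cis promoter elements), 24 h compound. Total RNA → oligo(dT) RT → PCR → FAM label → HpaI → CE. Internal background marker; bidirectional fitting, DMSO = baseline.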

[8] = ATG_EGR_CIS: Attagene CIS-FACTORIAL HepG2 Assay for human Early Growth Response 1 (EGR1) (AID 2282938); settings: HepG2 Attagene CIS-FACTORIAL EGR reporter mRNA; actives raise or lower the signal
Outline: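 Transient transfection of human HepG2 with multiple cis-regulated reporter units, chemical exposure 24 h, total RNA isolated. Reverse transcription, PCR, fluorescent labelling and capillary electrophoresis quantify reporter transcripts; activity fitted bidirectionally against DMSO.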

[9] = ATG_Ets_CIS: Attagene CIS-FACTORIAL HepG2 Assay for human Erythroblast Transformation Specific (ETS) (AID 2282941); settings: HepG2 ETS cis-reporter transcription, actives raise or lower the signal
Outline: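 Cis-regulated reporter mRNA induction in HepG2 (transient transfection), 24 h exposure, RT-PCR plus capillary electrophoresis detection; DMSO serves as negative control and baseline.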

[10] = molecular target: Hepatocyte nuclear factor 3-beta (Homo sapiens) (UniProt Q9Y261); assay: ATG_FoxA2_CIS: Attagene CIS-FACTORIAL HepG2 Assay for human Forkhead box A2 (FOXA2) (AID 2282942); settings: HepG2 cis-reporter transcription factor activity, 24 h; actives raise or lower the signal
Outline: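 Transient MRTU transfection of HepG2 liver cells; 24 h treatment; total RNA → oligo(dT) RT → PCR → FAM primer extension → HpaI cut → CE. Bidirectional fit vs DMSO.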

[11] = ATG_FoxO_CIS: Attagene CIS-FACTORIAL HepG2 Assay for human Forkhead box O (FoxO) (AID 2282943); settings: HepG2 Attagene cis-reporter, FoxO element, mRNA; actives raise or lower the signal
Outline: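 Endogenous transcription factor activity read from multiplexed cis-promoter reporter transcripts in transiently transfected HepG2, 24 h after dosing. Reporter RNA measured via RT-PCR plus capillary electrophoresis of FAM-labeled products; gain or loss relative to DMSO.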

[12] = ATG_GATA_CIS: Attagene CIS-FACTORIAL HepG2 Assay for human GATA Binding Protein (AID 2282944); settings: HepG2 GATA cis-element reporter, Attagene multiplex mRNA; actives raise or lower the signal
Outline: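 Measures endogenous transcription factor-driven reporter mRNA in HepG2 cells transiently carrying cis-regulated constructs. 24 h dosing; RNA via oligo(dT) reverse transcription, PCR, HpaI digestion, capillary electrophoresis; fitted relative to DMSO.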

[13] = ATG_GLI_CIS: Attagene CIS-FACTORIAL HepG2 Assay for human Zinc Finger Protein GLI1 (AID 2282945); settings: HepG2, Attagene cis-factorial reporter mRNA, GLI element; actives raise or lower the signal
Outline: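 Bidirectional curve fits relative to DMSO, using reporter mRNA levels from RT-PCR plus capillary electrophoresis. Cells were HepG2 transiently carrying cis-regulated reporter constructs, harvested 24 h after dosing.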

[14] = molecular target: Bile acid receptor (Homo sapiens) (UniProt Q96RI1); assay: ATG_IR1_CIS: Attagene CIS-FACTORIAL HepG2 Assay for human Nuclear Receptor Subfamily 1 Group H Member 4 (NR1H4), IR1 submotif (AID 2282946); settings: IR1 reporter transcription, actives raise or lower the signal
Outline: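 HepG2 cells transiently transfected with multiplexed cis-element reporter units read endogenous transcription factor activity. After 24 h compound exposure, reporter mRNA was quantified by RT-PCR, fluorescent labelling, HpaI digestion and capillary electrophoresis; bidirectional fitting versus DMSO baseline.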

[15] = ATG_GRE_CIS: Attagene CIS-FACTORIAL HepG2 Assay for human Glucocorticoid Response Elements (GRE) (AID 2282947); settings: HepG2 GRE cis-reporter, Attagene multiplex mRNA; actives raise or lower the signal
Outline: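 Multiplexed cis-reporter mRNA induction, HepG2, 24 h post-dose. RT-PCR, FAM-labelled, HpaI-digested amplicons by CE. Bidirectional fit vs DMSO.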

[16] = ATG_ISRE_CIS: Attagene CIS-FACTORIAL HepG2 Assay for human Interferon Regulatory Factor 1 (IRF1) binding to an Interferon-Stimulated Response Element (ISRE) (AID 2282948); settings: HepG2 ISRE cis-reporter (Attagene), mRNA transcription readout; actives raise or lower the signal
Outline: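 Multiplexed mRNA reporter readout in human liver HepG2 cells: cis-element-driven reporters transfected, compound added for 24 h, transcripts amplified, fluorescently labelled and sized by capillary electrophoresis; curve fitting bidirectional against DMSO.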

[17] = ATG_M_32_CIS: Attagene CIS-FACTORIAL HepG2 Assay for M32 Transcription Factor (Internal Marker) (AID 2282949); settings: HepG2 Attagene cis-factorial M32 reporter, mRNA; actives raise or lower the signal;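 further: background control marker of the multiplexed CIS panel rather than a real target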
Outline: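 Using DMSO as baseline, bidirectional curve fits were applied to reporter mRNA signals. These came from transiently transfected HepG2 cells exposed for 24 h, with RNA analysed by RT-PCR, FAM primer extension, HpaI digestion and CE.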

[18] = ATG_M_06_CIS: Attagene CIS-FACTORIAL HepG2 Assay for M06 Transcription Factor (Internal Marker) (AID 2282950); settings: HepG2 Attagene CIS-FACTORIAL M06 internal marker reporter; actives raise or lower the signal
Outline: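 One of many multiplexed endpoints: HepG2 reporter mRNA after 24 h dosing, detected by RT-PCR and capillary electrophoresis fluorescence; gain or loss of signal analysed against DMSO.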

[19] = ATG_M_19_CIS: Attagene CIS-FACTORIAL HepG2 Assay for M19 Transcription Factor (Internal Marker) (AID 2282939); settings: HepG2 Attagene CIS-FACTORIAL M19 internal marker reporter; actives raise or lower the signal
Outline: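 In this multiplexed cell assay, transiently transfected HepG2 reporter units report endogenous transcription-factor activity; after 24 hours of treatment, labelled reporter cDNA fragments are quantified by capillary electrophoresis and fitted bidirectionally against DMSO.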

[20] = ATG_ERE_CIS: Attagene CIS-FACTORIAL HepG2 Assay for Estrogen Response Element (ERE) (AID 2282940); settings: HepG2 ERE cis-reporter, Attagene RNA transcript; actives raise or lower the signal
Outline: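 Measuring endogenous transcription factor output, the assay doses transfected HepG2 cells for 24 hours and quantifies reporter transcripts by fluorescent RT-PCR and capillary electrophoresis, with DMSO as baseline.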

Measured: AC50

Retinoic acid receptor alpha (Homo sapiens), sequence (P10276 whole entry, looked up): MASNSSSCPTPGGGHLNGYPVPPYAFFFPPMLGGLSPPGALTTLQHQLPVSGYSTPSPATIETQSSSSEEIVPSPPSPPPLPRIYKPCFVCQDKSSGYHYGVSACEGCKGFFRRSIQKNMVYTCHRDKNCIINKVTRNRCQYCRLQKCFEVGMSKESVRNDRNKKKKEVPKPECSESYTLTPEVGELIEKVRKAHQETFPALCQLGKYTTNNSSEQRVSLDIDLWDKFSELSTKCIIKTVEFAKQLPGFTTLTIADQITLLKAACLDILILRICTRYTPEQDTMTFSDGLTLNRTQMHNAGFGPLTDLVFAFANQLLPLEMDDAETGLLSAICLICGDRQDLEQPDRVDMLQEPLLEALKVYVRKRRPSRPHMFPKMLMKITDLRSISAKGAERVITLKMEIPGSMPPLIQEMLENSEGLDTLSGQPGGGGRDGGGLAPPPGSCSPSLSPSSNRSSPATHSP
Hepatocyte nuclear factor 3-beta (Homo sapiens), sequence (Q9Y261 whole entry, looked up): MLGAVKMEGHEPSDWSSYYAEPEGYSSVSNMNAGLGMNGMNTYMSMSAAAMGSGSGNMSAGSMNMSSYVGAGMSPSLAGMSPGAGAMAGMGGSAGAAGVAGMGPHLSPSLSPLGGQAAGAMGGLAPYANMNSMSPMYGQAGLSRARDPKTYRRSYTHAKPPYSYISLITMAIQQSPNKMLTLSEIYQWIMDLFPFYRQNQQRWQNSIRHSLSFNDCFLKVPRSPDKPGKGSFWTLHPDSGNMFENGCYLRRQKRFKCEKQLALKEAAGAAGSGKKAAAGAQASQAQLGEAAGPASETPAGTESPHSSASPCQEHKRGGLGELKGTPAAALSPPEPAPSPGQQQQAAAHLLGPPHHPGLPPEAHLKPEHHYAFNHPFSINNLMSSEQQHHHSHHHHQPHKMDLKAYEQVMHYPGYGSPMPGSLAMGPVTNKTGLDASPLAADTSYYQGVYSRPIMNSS
Transcription factor E2F1 (Homo sapiens), sequence (Q01094 whole entry, looked up): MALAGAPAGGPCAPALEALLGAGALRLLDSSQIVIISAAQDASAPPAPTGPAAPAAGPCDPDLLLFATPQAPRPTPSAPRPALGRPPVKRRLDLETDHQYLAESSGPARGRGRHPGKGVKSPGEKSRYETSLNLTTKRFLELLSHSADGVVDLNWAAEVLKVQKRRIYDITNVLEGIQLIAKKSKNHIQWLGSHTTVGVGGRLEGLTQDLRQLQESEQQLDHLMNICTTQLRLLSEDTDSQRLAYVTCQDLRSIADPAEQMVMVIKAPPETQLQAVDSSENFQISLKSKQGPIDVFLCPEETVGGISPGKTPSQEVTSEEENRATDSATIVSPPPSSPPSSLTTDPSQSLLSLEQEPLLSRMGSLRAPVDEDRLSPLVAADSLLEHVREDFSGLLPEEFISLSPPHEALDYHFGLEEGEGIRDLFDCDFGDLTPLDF
Bile acid receptor (Homo sapiens), sequence (Q96RI1 whole entry, looked up): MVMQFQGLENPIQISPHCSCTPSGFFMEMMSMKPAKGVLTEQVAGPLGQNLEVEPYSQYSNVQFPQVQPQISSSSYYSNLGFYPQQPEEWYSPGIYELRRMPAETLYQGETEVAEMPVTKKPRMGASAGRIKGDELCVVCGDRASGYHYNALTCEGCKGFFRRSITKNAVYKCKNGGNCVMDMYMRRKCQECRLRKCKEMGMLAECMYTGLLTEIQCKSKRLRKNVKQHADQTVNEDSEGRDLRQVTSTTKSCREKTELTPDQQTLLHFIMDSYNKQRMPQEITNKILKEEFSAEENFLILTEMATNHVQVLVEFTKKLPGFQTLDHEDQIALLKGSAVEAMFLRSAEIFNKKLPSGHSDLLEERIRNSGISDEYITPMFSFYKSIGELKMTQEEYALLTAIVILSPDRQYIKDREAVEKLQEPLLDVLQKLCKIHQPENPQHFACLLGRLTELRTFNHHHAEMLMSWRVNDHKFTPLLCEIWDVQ

O=C1C2(Cl)C3(Cl)C4(Cl)C(Cl)(Cl)C5(Cl)C3(Cl)C1(Cl)C5(Cl)C24Cl (centres undefined)
active: [1] 3.57 µM and 3.03 µM | [2] 18.4 µM | [4] 20.9 µM | [5] 11.1 µM | [6] 5.67 µM and 5.25 µM | [8] 8.48 µM | [9] 20.3 µM | [12] 14.9 µM | [13] 3.57 µM | [14] 7.38 µM | [15] 5.27 µM | [16] 15.1 µM
inactive: [1] | [2] | [3] | [4] | [5] | [6] | [7] | [8] | [9] | [10] | [11] | [12] | [13] | [14] | [15] | [16] | [17] | [18]

O=C(O)C(F)(F)C(F)(F)C(F)(F)C(F)(F)C(F)(F)C(F)(F)C(F)(F)C(F)(F)C(F)(F)C(F)(F)F
inactive: [1] | [2] | [3] | [4] | [5] | [6] | [7] | [19] | [9] | [10] | [11] | [12] | [13] | [14] | [17] | [18]
active: [1] 23.9 µM | [2] 55.8 µM | [4] 129 µM | [6] 54.5 µM | [7] 76.2 µM | [8] 24.7 µM and 14.8 µM | [19] 138 µM | [12] 148 µM | [13] 174 µM | [16] 44.5 µM and 20.1 µM | [17] 160 µM | [18] 76.2 µM

C=C(C)C#N
not listed: [15]
inactive: all other assays above

CC(=O)[O][Hg][c]1ccccc1
active: [4] 1.24 µM | [8] 4.73 µM | [15] 3.71 µM
inactive: all other assays above

C=CC(=O)OCCCCCC(C)C
not listed: [15]
inactive: all other assays above

CCOP(OCC)OCC
not listed: [15]
inactive: all other assays above

C=CC#N
active: [20] 71.5 µM
not listed: [14]
inactive: all other assays above

CC(C)(C)CC(C)(C)c1ccc(O)cc1
inactive: [1] | [2] | [3] | [5] | [6] | [7] | [8] | [19] | [9] | [10] | [11] | [12] | [13] | [14] | [15] | [16] | [17] | [18]
active: [1] 19.4 µM | [6] 8.06 µM | [14] 16.3 µM | [16] 8.06 µM

Oc1cccc2cccnc12
active: [1] 24.8 µM | [6] 69.2 µM | [8] 70.1 µM
inactive: [1] | [2] | [3] | [5] | [6] | [7] | [8] | [19] | [9] | [10] | [11] | [12] | [13] | [14] | [16] | [17] | [18]

COc1ccccc1OC
not listed: [14]
inactive: all other assays above

COC(=O)Cc1ccccc1
not listed: [14]
inactive: all other assays above
